Screening data as filed in PubChem.
Sampled rows, rich in hits. Any-hit rate of the full collection: about 17%.
DT40 TDP1 CPT: growth inhibition of DT40 Tdp1-/-;hTDP1 cells with camptothecin (screen for TDP1 inhibitors); chicken DT40 Tdp1-/-;hTDP1 cells + 20 nM CPT, ATP luminescence, 48 h; Potency, µM (titrated, usually from 46.2 µM), without a hit: at the highest dose activity change, negative = growth inhibition, hits mostly inhibitors; 420,000 tested, 12% active; AID 686979; note: % is set by controls: 0 for no effect and ±100 for the full control effect; nearly all actives have a fitted effect of over 55% in size
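Chicken DT40 Tdp1-/- cells stably complemented with human TDP1 were seeded at 400 cells/well in medium containing 20 nM camptothecin, exposed to pin-transferred compounds, and grown at 37 °C for at least 48 hr. Viability was read as ATP luminescence.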
HT1080 IDH1KD tx: kills HT-1080 cells with IDH1 knockdown; HT-1080 IDH1 knockdown viability, ATP luminescence, 48 h; Potency, µM (top dose mostly 46.1 µM), for the others: at the top dose activity, negative = toxicity, usual class: cytotoxic; 360,000 tested, 2% active;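 note: 0% = DMSO wells and -100% = cell-free medium wells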
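After a 2 h attachment period, IDH1KD HT-1080 cells took pin-transferred compound for 48 h at 37 °C; ATP-based luminescence after 10 min room-temperature reagent incubation reported viability.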
HepG2 tox: kills HepG2 cells in TGF-b inhibitor counter-screen. HepG2 CAGA-GFP viability, ATP luminescence, 18 h. Potency, µM (doses to about 46.1 µM), without a hit: top-dose activity change, negative = cytotoxicity, hits mostly cytotoxic. 410,000 tested, 0.76% active
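HepG2 CAGA-GFP cells (1000/well, DMEM with 1% FBS) received compound, then TGF-beta at 500 pg/mL final, and were incubated 18 hours at 37 degrees C. Viability was read by CellTiter-Glo luminescence. Media-only wells were set as complete cell-killing and DMSO as no toxicity.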
TGFb SMAD3 inh: TGF-b pathway inhibition. HepG2 CAGA-GFP TGF-b/SMAD3 reporter, GFP fluorescence, 18 h; TGF-beta stimulated, 500 pg/mL final. Potency, µM (highest dose often 46.1 µM), without a hit: at the top dose activity, negative = inhibition, usual class: inhibitors. 410,000 tested, 1.2% active. AID 588855; note: % is set by controls: 0 for no effect and ±100 for the full control effect; nearly all actives have a fitted effect of over 65% in size
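Per well, imaged GFP fluorescence of HEPG2 CAGA-GFP cells gives the signal; cells get compound, then TGF-beta (500 pg/mL final), 18 h at 37 degrees C; %Activity versus -TGF-beta and +DMSO controls.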
HT1080NT lethal: kills 2HG-producing HT-1080-NT fibrosarcoma cells | HT-1080-NT fibrosarcoma viability, CellTiter-Glo ATP luminescence, 48 h | Potency, µM (titrated, usually from 46.1 µM), without a hit: top-dose activity, negative = less viability, usual class: cytotoxic | 360,000 tested, 1.6% active;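 note: NT is the 2HG producing partner of a matched IDH1 knockdown line; 0% = DMSO-treated cells and -100% = media-only wells without cells; nearly all actives have a fitted effect of over 55% in size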
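A 48-hour cytotoxicity screen used HT-1080-NT cells plated 2 hours before compound delivery. ATP-based CellTiter-Glo luminescence measured viability, normalized to DMSO and no-cell controls.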
DT40 TDP1 no CPT: qHTS for Inhibitors of human tyrosyl-DNA phosphodiesterase 1 (TDP1): qHTS in cells in absence of CPT | DT40 Tdp1-/- hTDP1 cells, no CPT, ATP luminescence, 48 h | Potency, µM (series often up to 46.2 µM), for the others: at the top dose activity change, negative = growth inhibition, hits mostly inhibitors | 420,000 tested, 15% active | AID 686978, 2013; note: % is set by controls: 0 for no effect and ±100 for the full control effect; nearly all actives have a fitted effect of over 55% in size
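Chicken DT40 Tdp1-/- cells complemented with human TDP1, screened without camptothecin (DMSO vehicle only), 400 cells/well. Compounds pin-transferred, cells incubated at 37 °C for at least 48 hr. Growth read as ATP-dependent luminescence (CellTiter-Glo, 30 min at RT).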
Numbers without * were called inactive; u = inconclusive; x = not tested or not shown; [ ] = remark or other dose. Calls come from the whole dose curve; as a rule, active = well fitted curve in the direction sought with a large enough effect; inconclusive = small, poorly fitted or top-dose-only effect, or another doubt; inactive = no such curve, though single readings can be large; an effect the other way counts as inactive or inconclusive. Potency is the fitted concentration of half-maximal effect.

SMILES	DT40 TDP1 CPT	HT1080 IDH1KD tx	HepG2 tox	TGFb SMAD3 inh	HT1080NT lethal	DT40 TDP1 no CPT
N#Cc1ccc(OCC(=O)Nc2cccc(S(=O)(=O)NC3=NCCCCC3)c2)cc1	u	-1.1%	-15.2%	u	0.5%	u
COc1ccc(C2C(C#N)=C(N)Oc3cc(N)ccc32)cc1 (configuration not stated)	2.1%	1.6%	18.6%	5.9%	1.8%	-4.2%
CCOC(=O)c1ccc(NS(=O)(=O)c2c(N)n(C)c(=O)n(C)c2=O)cc1	16.4µM*	-1.9%	-35.5%	-22.9%	-1.6%	u
COc1ccc(C2Nc3ccccc3C(=O)N2Cc2ccco2)cc1OC (configuration not stated)	8.91µM*	x	-8.3%	u	x	22.4µM*
Cc1nnsc1C(=O)Nc1ccc(S(=O)(=O)N2CCCCC2)cc1	20.6µM*	-9.9%	-14.6%	-6.4%	-4.3%	u
Cc1ccc(CN2CCC(CNc3ncnc4onc(-c5ccc(F)cc5)c34)CC2)cc1	-39.8%	x	-23.9%	-20.1%	x	23.1µM*
COc1ccc(Nc2nc(Nc3ccc(OC)cc3OC)nc(N3CCN(C)CC3)n2)c(OC)c1	u	-11.6%	19.3%	20.6%	-22.9%	16.4µM*
Cc1cc(F)ccc1-c1cc(C(=O)NCc2cccs2)[nH]n1	-36.9%	-1.3%	-22.6%	-9.8%	4.0%	u
CC(C)(CNC(=O)c1cnn(-c2nccc(-c3cc4ccccc4o3)n2)c1C1CC1)N1CCOCC1	-8.1%[9.04 µM]	x	x	x	x	-3.8%
COc1ccc(-c2nc(-c3ccccc3)c(-c3ccccc3)[nH]2)cc1Br	18.4µM*	x	-26.5%	u	x	13µM*
O=C(C1CCC(CNS(=O)(=O)c2ccc(Br)s2)CC1)N1CCN(c2ccccc2Cl)CC1 (configuration not stated)	9.2µM*	x	-10.7%	-23.0%	x	8.2µM*
Cc1nn(CCC(=O)N2CCN(S(=O)(=O)c3ccccc3)CC2)c(C)c1C	0.8%	3.7%	4.4%	15.8%	1.8%	-4.0%
COc1ccc(CSc2nc3ccccc3c(=O)[nH]2)cc1F	u	2.0%	-4.0%	6.6%	-11.3%	u
Cn1c(=O)c(-c2cccs2)nc2cnc(N3CCNCC3)nc21	-20.9%	x	x	x	x	-26.3%
O=C(c1ccccc1Br)N(Cc1ccccc1)c1ccccc1	20.6µM*	-8.8%	-19.4%	-29.6%	-10.0%	11.6µM*
CC(OC(=O)C1CCCCC1)C(=O)Nc1ccc(S(N)(=O)=O)cc1 (configuration not stated)	-1.5%	0.0%	1.3%	14.0%	2.5%	-3.6%
Cc1cc(C2(c3ccc(O)c(C)c3)C(=O)Nc3ccccc32)ccc1O	u	-11.9%[9.24 µM]	-111.4%	-20.6%	18.4µM*	u
Cc1ccccc1NC(=S)NCc1cccn1C	2.6%	6.1%	-4.4%	2.7%	2.9%	-0.7%
C[C@H](NC(=O)/C(C#N)=C/c1ccc(O)c(O)c1)c1ccccc1	18.8µM*	x	x	x	x	18.8µM*
CCOc1cc(C(=O)NCCc2csc3nc(-c4ccccc4F)nn23)cc(OCC)c1OCC	23.1µM*	x	-5.4%	2.6%	x	u
Cn1c(=O)c2c(nc(NCCCO)n2C/C=C/c2ccccc2)n(C)c1=O	18.4µM*	-3.3%	-17.4%	-4.7%	-16.9%	18.4µM*
Cn1nnnc1SCC(=O)N1c2ccccc2Sc2ccccc21	10.3µM*	3.9%	-10.8%	4.3%	-2.1%	14.6µM*
Cc1ccc(C)c(Nc2nc(-c3ccccc3)c3cc(Br)ccc3n2)c1	u	x	-17.2%	-0.3%	x	u
CN(C)CCCNC(=S)N(CCCN(C)C)Cc1cc2cc3c(cc2[nH]c1=O)OCO3	-13.9%	1.6%	11.8%	4.0%	0.9%	6.1%
